Compounds with a hit are over-represented: about 20% of the library has one in this group of screens.
Cycloheximide cs = counter-screen hit for Shiga toxin inhibitors, cycloheximide; cell reporter, cycloheximide protein synthesis inhibition counterscreen; max response, %; hit rate 12% among 300,000; in the data active = max response mostly above about 13%, no sharp cut-off; inactive = mostly below about 14%; note: read at 38.3 µM for the half of the compounds with a filed dose; 0% is about no effect
Pf growth 96h = inhibits malaria parasite growth, 96 h. Potency, µM (highest dose often 28.7 µM), for inactives: at the highest dose activity change, negative = inhibition, most hits filed as inhibitors. hit rate 6.9% among 320,000. P. falciparum luciferase reporter growth, 96 h; note: potency is the fitted concentration of half-maximal effect; % is set by controls: 0 for no effect and ±100 for the full control effect
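P. falciparum expressing integrated firefly luciferase grown in erythrocytes (2% hematocrit, 0.05% parasitemia final) with compounds for 96 hours at 37 C, 5% CO2. Growth inhibition read as loss of luminescence after adding luciferase detection reagent.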
Pf growth 48h = inhibits P. falciparum growth in the first generation, 48 h | Potency, µM (top dose mostly 28.7 µM), for the others: at the top dose activity change, negative = inhibition, usual class: inhibitors | P. falciparum luciferase growth in erythrocytes, 48 h | hit rate 5.9% among 310,000; note: potency is the fitted concentration of half-maximal effect; % is set by controls: 0 for no effect and ±100 for the full control effect
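Luminescence readout; reporter = integrated firefly luciferase in P. falciparum. RBC culture at 2% hematocrit, 0.1% parasitemia final, 37 C/5% CO2; decreased signal taken as growth inhibition.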
HCMV inh = human cytomegalovirus inhibition. HFF cells, HCMV-luciferase reporter, 72 h; hits give low values. activity change, negative = inhibition, % at 57.5 µM. hit rate 4.5% among 410,000. AID 1259415; in the data active = activity change below about -60%; inconclusive = no clear call, values can overlap the other calls; inactive = above about -39%; note: % is set by controls: 0 for no effect and ±100 for the full control effect
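Two-dose cell screen: HFF monolayers treated with compounds and infected with luciferase-expressing HCMV at 1 PFU/cell, 72 h at 37C, then lysed for luciferase measurement.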
Shiga toxin inh = blocks Shiga toxin action in Vero cells | Vero cells, Shiga toxin protein synthesis inhibition reporter | inhibition, % at 38.7 µM | hit rate 9.2% among 290,000 | AID 2315; in the data active = inhibition mostly above about 28%, no sharp cut-off; inactive = mostly below about 43%; note: 0% is about no effect
An asterisk follows results filed as active; ? = inconclusive; nt = no result shown; [ ] = another dose, or the depositor's remark. Unless noted, calls come from the whole dose curve; as a rule, active = well fitted inhibition curve with a large enough effect; inconclusive = small, poorly fitted or top-dose-only effect, or another doubt; inactive = no such curve, though single readings can be large or run the other way.

SMILES	Cycloheximide cs	Pf growth 96h	Pf growth 48h	HCMV inh	Shiga toxin inh
COC(=O)c1ccc(NC(=O)CN2CCN(S(=O)(=O)c3ccc(Br)cc3)CC2)cc1	-6	9.3µM*	-3%	-7	-10
COc1ccc2oc(-c3ccc(C)c(NC(=O)c4ccc(N5CCOCC5)c([N+](=O)[O-])c4)c3)nc2c1	59*	?	126%	-81*	134*
Cc1ccc(C)c(NC(=O)C(=O)NCC(c2cccnc2)N2CCN(c3ccc(F)cc3)CC2)c1 (centres undefined)	nt	nt	nt	-21	nt
O=C1CN(C(=O)c2c(F)cccc2F)C(c2ccccc2)c2cc(Br)ccc2N1 (centres undefined)	4	-11%	?	-8	-3
O=C(CNS(=O)(=O)c1c(Cl)cccc1Cl)OCc1csc(-c2ccccc2)n1	18*	61%	30%	-14	12
COc1cc(OC)cc(C(=O)Nc2ccc3oc(-c4ccccc4C)nc3c2)c1	nt	nt	nt	-22	nt
CCOc1cc2[nH]c(=O)n(CCC(=O)N3CCN(c4ccccc4OC)CC3)c(=O)c2cc1OCC	-4	12µM*	?	2	-11
COc1cc([N+](=O)[O-])ccc1NC(=O)Nn1cnnc1	1	13µM*	11%	11	-3
CCc1ccccc1NC(=O)Cn1nnc(C(=O)NCc2ccco2)c1N	nt	nt	nt	31	nt
S=C1NCCC12C(=S)Nc1ccccc12 (centres undefined)	nt	nt	nt	32	nt
C/C(=N/NC(=O)C(=O)N/N=C(/C)c1ccccc1)c1ccccc1	8	0%	9%	11	14
CCOC(=O)C1CCN(C(=O)CN2C(=O)COc3ccc(C(C)(C)C)cc32)CC1	-4	10µM*	-18%	-37	16
CCN(CC)c1ccc(C=Nc2cc(C)cc(C)c2)c(O)c1	-2	-12%	23%	-26	6
COCCNC(=S)N/N=C(\C)c1ccc2cc(OC)ccc2c1	-2	?	?	-75*	-7
COc1ccc(C2=NN(c3ccc(C=O)cc3)C(c3ccccc3)C2)cc1 (centres undefined)	-4	?	?	nt	20
Cn1c(CN2CCCC2)nc2cc(NC(=O)c3ccco3)ccc21	33*	nt	73%	75	57
Cc1ccc(C)c(NC(=O)CSc2nc(=O)n(CCN3CCOCC3)c3c2CCC3)c1	nt	nt	nt	-24	nt
O=C1NC(=Nc2ccc(F)cc2)CS1	-4	?	11%	-9	-2
CCN1CCN(C(=O)C(NS(=O)(=O)c2ccc3nc(C)sc3c2)C(C)C)CC1 (centres undefined)	-3	9.3µM*	nt	?	-6
CCc1ccc(NC(=O)c2ccc(NC(=O)C3CCCO3)cc2)cc1 (centres undefined)	14*	?	15%	nt	56*
c1ccc(CSc2nnc(-c3c[nH]c4ccccc34)o2)cc1	48*	13%	42%	15	169*
COc1cccc(CC(NC(C)=O)C(=O)NC2CCN(S(=O)(=O)c3ccc4ccccc4c3)CC2)c1 (centres undefined)	-1	?	nt	12	-2
COc1ccc(-c2oc3ncn(CCN4CCOCC4)c(=N)c3c2-c2ccc(OC)cc2)cc1	-2	22%	7.4µM*	?	-11
COc1cc2[nH]c(C(=O)N(C)Cc3ccccc3)cc2c(OC)c1OC	1	?	?	14	-6
N#Cc1c(N)nc2c(c1-c1ccccc1)CCCC2	-3	-3%	4%	-12	7
SMILES	Cycloheximide cs	Pf growth 96h	Pf growth 48h	HCMV inh	Shiga toxin inh
CCc1sc(C(=O)N2CCc3cc(OC)c(OC)cc3C2CC(=O)O)cc1C (centres undefined)	nt	?	?	4	nt
CC(C)CN1CCC(=O)N([C@H](COc2ccccc2)Cc2ccccc2)CC1	-2	12µM*	?	-9	-5
CCOc1ccc(N(CC(=O)Nc2ccccc2OCC)S(=O)(=O)c2c(C)noc2C)cc1	-1	12µM*	?	-86*	16
COc1cccc(C(C(=O)NC(C)(C)C)N(Cc2ccc(F)cc2)C(=O)CCC(=O)Nc2cc(C)on2)c1OC (centres undefined)	-2	?	13µM*	-27	-15
CN(C)S(=O)(=O)c1cccc(NC(=O)c2cccc(S(=O)(=O)N3CCCCCC3)c2)c1	nt	4.7µM*	13µM*	-61*	nt
O=C(N/N=C\c1ccc([N+](=O)[O-])o1)c1ccc(O)cc1	nt	-102%[12.8 µM]	2.3µM*	nt	nt
Nc1ccc(-c2nc3ccccc3s2)cn1	24	292%	275%	100	104*
Cc1cnc(=O)[nH]c1SCC(=O)Nc1nc2ccccc2s1	nt	nt	nt	11	nt
COc1ccc(C)cc1NC(=O)Nn1cnnc1	-6	nt	2%	16	-3
CSc1ccc(NC(=O)NCc2ccccc2)cc1	44*	118%	40%	53	91*
O=C(NCc1ccc(Cl)cc1)N1CCN(S(=O)(=O)c2ccccc2)CC1	-4	11%	-39%	-67*	-10
Clc1ccc(-c2noc(CCCc3ccccc3)n2)cc1	8	8%	nt	-10	-5
CC(Sc1nnc(-c2ccncc2)n1C)C(=O)Nc1ccc(N2CCOCC2)cc1 (centres undefined)	nt	-1%	3%	0	nt
CCc1nc(N)c(C#N)c(-c2cccnc2)c1C	-5	nt	20%	-4	14
CCC(CC)C(=O)N1CC(=O)Nc2ccc(F)cc2C1c1ccccc1 (centres undefined)	-2	15%	0%	30	-14
O=S(=O)(c1cccs1)N1CCC2(CC1)OCCO2	-4	13µM*	?	-31	-5
O=C(NC1CC1)C1=C[C@H](C2CCCCC2)C[C@H](OCc2ccc(CO)cc2)O1	13*	-13%	15%	8	35*
Cc1noc(C)c1-c1ccc2ncnc(NCc3ccccc3Cl)c2c1	2	nt	nt	nt	-4
CCn1nc(C(=O)NCC2COc3ccccc3O2)c2ccccc2c1=O (centres undefined)	nt	?	-24%	-27	nt
CCOC(=O)CN1C(=O)COc2ccc(Cl)cc21	-1	?	16%	-3	25
CCCCNC(=O)COC(=O)c1ccc(F)cc1Cl	13*	34%	41%	19	76*
CC(=O)/C=C(\C)Nc1ccc(-c2cnc(-c3ccccc3)o2)cc1	83*	155%	114%	212	130*
CCn1cc(C(=O)NCCc2ccc(Cl)cc2)c(=O)c2cc(S(=O)(=O)N3CCC(C)CC3)ccc21	nt	nt	nt	16	nt
Cc1ccc(Nc2nc(N/N=C\c3ccc4c(c3)OCO4)nc(N3CCOCC3)n2)cc1	4	?	10µM*	?	-3
Cc1ccc2[nH]c(C(=O)N3CCC(C(N)=O)CC3)cc2c1	16	31%	-2%	70	nt
CCCCc1nn2c(=O)cc(COC(=O)c3ccccc3NC(=O)c3ccccc3OC)nc2s1	nt	nt	nt	-8	nt
COc1cc(C2CC(=O)N(c3ccccc3)C3=C2C(=O)OC3)cc(OC)c1OC (centres undefined)	nt	nt	nt	-6	nt
Cc1cccc(C)c1OCC(=O)Nc1cccc(C(=O)O)c1	41*	1%	159%	110	92*
Cc1nn(-c2ccc(F)cc2)c(Cl)c1/C=C(\CC(=O)O)c1nc2ccccc2s1	-3	40%	38%	17	5
